{
  "source": "PubChem BioAssay (NCATS)",
  "key": {"[1]": {"target": "Glutathione peroxidase 1 (Homo sapiens) (UniProt P07203)", "sequence (P07203 whole entry, looked up)": "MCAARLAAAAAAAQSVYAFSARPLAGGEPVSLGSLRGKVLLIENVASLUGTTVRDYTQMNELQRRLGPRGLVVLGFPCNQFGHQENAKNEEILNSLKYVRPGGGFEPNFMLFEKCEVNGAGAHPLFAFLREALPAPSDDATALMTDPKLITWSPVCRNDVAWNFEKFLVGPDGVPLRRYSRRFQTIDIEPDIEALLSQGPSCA", "experiment": "Primary qHTS Assay for Inhibitors of Recombinant Selenoprotein Glutathione Peroxidase 1 (GPX1) (AID 1845191); further: potency means the concentration at half of the fitted maximal effect", "outline": "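Recombinant GPX1 (10 nM final) was preincubated with compound for 30 min at room temperature, then reacted with 1 mM GSH, 0.5 mM CHP, 0.5 mM NADPH and 100 nM glutathione reductase; NADPH fluorescence (340/450 nm) was read at 0 and 15 min.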"}, "[2]": {"target": "Phospholipid hydroperoxide glutathione peroxidase GPX4 (Homo sapiens) (UniProt P36969)", "sequence (P36969 whole entry, looked up)": "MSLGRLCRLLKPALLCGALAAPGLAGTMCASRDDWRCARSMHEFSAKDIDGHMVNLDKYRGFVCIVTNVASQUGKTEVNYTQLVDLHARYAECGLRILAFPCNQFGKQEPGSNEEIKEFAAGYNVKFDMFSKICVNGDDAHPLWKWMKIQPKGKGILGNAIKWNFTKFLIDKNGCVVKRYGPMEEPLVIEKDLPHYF", "experiment": "Primary qHTS Assay for Inhibitors of Recombinant Selenoprotein Glutathione Peroxidase 4 (GPX4) (AID 1845192)", "details": "outcome: at 50 µM (top of the series) unless noted", "outline": "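GR-coupled readout: 100 nM GR, 1 mM GSH, 0.5 mM NADPH; NADPH fluorescence (ex 340/em 450 nm) read at t=0 and after 15 min RT. GPX4 200 nM, preincubated 30 min with compound; substrate 0.5 mM CHP.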"}},
  "note": "“And” between values parts separate entries of the source, which are not always exact repeats. Identical values can stand only once. Records with an inconclusive call do not appear. Where a call stands in place of a potency, no number is given. The source made the active and inactive calls. The call rests on the fitted dose curve; in most records, active means well fitted inhibition curve with a large enough effect; inconclusive means small, poorly fitted or top-dose-only effect; inactive means flat fitted curve, though single readings scatter. Further: nearly all actives have a fitted effect of over 65% in size.",
  "data": [
    {"smiles": "C[C@]12CCC(=O)C=C1CC[C@@H]1[C@@H]2CC[C@@]2(C)[C@H]1CC[C@]2(O)C(=O)CO", "values": [
      {"measurement": "Potency", "setting": "[1]", "value": "inactive"},
      {"measurement": "outcome", "setting": "[2]", "value": "inactive"}
    ]},
    {"smiles": "CCN(CC)CCOCCOC(=O)C1(c2ccccc2)CCCC1", "values": [
      {"measurement": "Potency", "setting": "[1]", "value": "inactive"},
      {"measurement": "outcome", "setting": "[2]", "value": "inactive"}
    ]},
    {"smiles": "CCn1nc(C(=O)O)c(=O)c2cc3c(cc21)OCO3", "values": [
      {"measurement": "Potency", "setting": "[1]", "value": "inactive"},
      {"measurement": "outcome", "setting": "[2]", "value": "inactive"}
    ]},
    {"smiles": "CN(C)C(=O)Oc1cccc([N+](C)(C)C)c1", "values": [
      {"measurement": "Potency", "setting": "[1]", "value": "inactive"},
      {"measurement": "outcome", "setting": "[2]", "value": "inactive"}
    ]},
    {"smiles": "NC(=O)c1ncn([C@@H]2O[C@H](CO)[C@@H](O)[C@H]2O)c1O", "values": [
      {"measurement": "Potency", "setting": "[1]", "value": "inactive"},
      {"measurement": "outcome", "setting": "[2]", "value": "inactive"}
    ]},
    {"smiles": "COCCc1ccc(OCC(O)CNC(C)C)cc1", "note": "(stereo not given)", "values": [
      {"measurement": "Potency", "setting": "[1]", "value": "inactive"},
      {"measurement": "outcome", "setting": "[2]", "value": "inactive"}
    ]},
    {"smiles": "CCCCCN(CCCCC)C(=O)C(CCC(=O)O)NC(=O)c1ccc(Cl)c(Cl)c1", "note": "(stereo not given)", "values": [
      {"measurement": "Potency", "setting": "[1]", "value": "inactive"},
      {"measurement": "outcome", "setting": "[2]", "value": "inactive"}
    ]},
    {"smiles": "C#CCN(C)CCCOc1ccc(Cl)cc1Cl", "values": [
      {"measurement": "Potency", "setting": "[1]", "value": "inactive"},
      {"measurement": "outcome", "setting": "[2]", "value": "inactive"}
    ]},
    {"smiles": "O=C1NCN(c2ccccc2)C12CCN(CCCC(c1ccc(F)cc1)c1ccc(F)cc1)CC2", "values": [
      {"measurement": "Potency", "setting": "[1]", "value": "inactive"},
      {"measurement": "outcome", "setting": "[2]", "value": "inactive"}
    ]},
    {"smiles": "CN1C(=O)CC[C@H]1c1cccnc1", "values": [
      {"measurement": "Potency", "setting": "[1]", "value": "inactive"},
      {"measurement": "outcome", "setting": "[2]", "value": "inactive"}
    ]},
    {"smiles": "CCCCOCCOCCOCc1cc2c(cc1CCC)OCO2", "values": [
      {"measurement": "Potency", "setting": "[1]", "value": "inactive"},
      {"measurement": "outcome", "setting": "[2]", "value": "inactive"}
    ]},
    {"smiles": "CC(C)NNC(=O)c1ccncc1", "values": [
      {"measurement": "Potency", "setting": "[1]", "value": "inactive"},
      {"measurement": "outcome", "setting": "[2]", "value": "inactive"}
    ]},
    {"smiles": "OCCN1CCN(CC/C=C2/c3ccccc3Sc3ccc(C(F)(F)F)cc32)CC1", "values": [
      {"measurement": "Potency", "setting": "[1]", "value": "inactive"},
      {"measurement": "outcome", "setting": "[2]", "value": "inactive"}
    ]},
    {"smiles": "CN(C)CCCN1c2ccccc2Sc2ccccc21", "values": [
      {"measurement": "Potency", "setting": "[1]", "value": "inactive"},
      {"measurement": "outcome", "setting": "[2]", "value": "inactive"}
    ]},
    {"smiles": "Cc1nnc(SCC2=C(C(=O)O)N3C(=O)[C@@H](NC(=O)Cn4cnnn4)[C@H]3SC2)s1", "values": [
      {"measurement": "Potency", "setting": "[1]", "value": "20.2 µM (active)"},
      {"measurement": "outcome", "setting": "[2]", "value": "inactive"}
    ]},
    {"smiles": "CCN1CCC[C@H]1CNC(=O)c1c(O)c(Cl)cc(Cl)c1OC", "values": [
      {"measurement": "Potency", "setting": "[1]", "value": "inactive"},
      {"measurement": "outcome", "setting": "[2]", "value": "inactive"}
    ]},
    {"smiles": "NC(=O)N1c2ccccc2C=Cc2ccccc21", "values": [
      {"measurement": "Potency", "setting": "[1]", "value": "inactive"},
      {"measurement": "outcome", "setting": "[2]", "value": "inactive"}
    ]},
    {"smiles": "CO[C@@]1(NC(=O)CSCC#N)C(=O)N2C(C(=O)O)=C(CSc3nnnn3C)CS[C@@H]21", "values": [
      {"measurement": "Potency", "setting": "[1]", "value": "4.04 µM (active) and 25.1 µM (active)"},
      {"measurement": "outcome", "setting": "[2]", "value": "inactive"}
    ]},
    {"smiles": "CC(=O)[C@]1(O)Cc2c(O)c3c(c(O)c2[C@@H](O[C@H]2C[C@H](N)[C@H](O)[C@H](C)O2)C1)C(=O)c1ccccc1C3=O", "values": [
      {"measurement": "Potency", "setting": "[1]", "value": "inactive"},
      {"measurement": "outcome", "setting": "[2]", "value": "inactive"}
    ]},
    {"smiles": "NC(=Nc1ccccc1)Nc1ccccc1", "values": [
      {"measurement": "Potency", "setting": "[1]", "value": "inactive"},
      {"measurement": "outcome", "setting": "[2]", "value": "inactive"}
    ]},
    {"smiles": "c1cc(CN2CCCCC2)cc(OCCCNc2nc3ccccc3s2)c1", "values": [
      {"measurement": "Potency", "setting": "[1]", "value": "inactive"},
      {"measurement": "outcome", "setting": "[2]", "value": "inactive"}
    ]},
    {"smiles": "Fc1ccc(C(c2ccc(F)cc2)N2CCN(C/C=C/c3ccccc3)CC2)cc1", "values": [
      {"measurement": "Potency", "setting": "[1]", "value": "inactive"},
      {"measurement": "outcome", "setting": "[2]", "value": "inactive"}
    ]},
    {"smiles": "CN1CCN(CC(=O)N2c3ccccc3C(=O)Nc3cccnc32)CC1", "values": [
      {"measurement": "Potency", "setting": "[1]", "value": "inactive"},
      {"measurement": "outcome", "setting": "[2]", "value": "inactive [at 4.52 µM]"}
    ]},
    {"smiles": "O=C(O)CP(=O)(O)O", "values": [
      {"measurement": "Potency", "setting": "[1]", "value": "inactive"},
      {"measurement": "outcome", "setting": "[2]", "value": "inactive"}
    ]},
    {"smiles": "O=C(CCNNC(=O)c1ccncc1)NCc1ccccc1", "values": [
      {"measurement": "Potency", "setting": "[1]", "value": "inactive"},
      {"measurement": "outcome", "setting": "[2]", "value": "inactive"}
    ]}
  ]
}
